# In all, about 33,000 sequences were measured (“E-score (-0.5 to 0.5)”: median about -0.0034, highest 2% from about 0.25 on). Shown is part of a subset that was picked to be rich in the highest values.
# Molecular target: T1, Yap3 (UniProt P38749)
# T1 sequence: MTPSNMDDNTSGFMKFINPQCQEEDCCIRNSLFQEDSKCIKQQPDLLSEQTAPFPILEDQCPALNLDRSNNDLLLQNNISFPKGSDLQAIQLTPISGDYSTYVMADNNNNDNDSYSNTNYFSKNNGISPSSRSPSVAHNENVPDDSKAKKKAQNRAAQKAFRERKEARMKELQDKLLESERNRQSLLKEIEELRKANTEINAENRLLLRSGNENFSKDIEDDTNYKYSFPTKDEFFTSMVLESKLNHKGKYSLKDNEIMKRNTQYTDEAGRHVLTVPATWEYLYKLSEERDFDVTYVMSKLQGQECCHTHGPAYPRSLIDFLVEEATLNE
# Test: PBM E-score (8-mer binding enrichment) (E-score (-0.5 to 0.5)); higher = stronger / more preferred TF binding
# Details: protein concentration: 100 nM; construct: GST-full length
# Summary of the method: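 Using PURExpress in vitro transcription/translation, GST-tagged yeast transcription factors were made in full-length or DNA-binding-domain form. These were applied at about 100-200 nM to double-stranded universal all-10-mer Agilent arrays, and bound protein was detected with fluorescent anti-GST. Scans were normalised with masliner before the Universal PBM Analysis Suite assigned E-scores to ungapped eight-base words pooled with their reverse complements.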
row,Sequence,PBM E-score
1,TAGAGCTA,-0.0728
2,CGCTATCC,0.0718
3,CCTAATTA,0.136
4,GAATGATA,0.295
5,AGTAGATC,-0.0265
6,GCAGATAA,-0.0214
7,CCTAAGCG,-0.033
8,AGAACAAA,0.291
9,ATTACGAC,0.269
10,ATTATCAC,0.282
11,CAATTTCA,0.0657
12,CCTAATCC,0.0254
13,AGCCCGCA,-0.123
14,CAAGTGTG,0.0428
15,AACATAAG,0.308
16,ATACATTA,0.266
17,GCAATCCA,0.0882
18,ACGAAAAT,0.257
19,ACTATATG,0.193
20,ATATCAAG,0.26
21,CTCCGTGA,-0.0971
22,CACCTGGG,-0.178
23,ATGGTATG,0.00998
24,GAAAATCA,0.132
25,CGGCAGAA,0.124

row,Sequence,PBM E-score
1,CGTGAGTA,-0.0244
2,GTAATTAA,0.259
3,ACATTTAA,0.221
4,AGGTAATA,0.294
5,CTCGTAAG,0.257
6,TATTAAAA,0.217
7,AGCAGAGA,-0.0117
8,GATAAAAC,0.219
9,AACTTGCA,0.108
10,GACTAAAA,0.0994
11,ACCTATTA,0.11
12,ATTAAGGC,0.0716
13,CGAGAACC,-0.00819
14,AAATACAT,0.154
15,CTTCACTC,0.0393
16,ATGTGTTA,0.2
17,CAAATCAA,0.267
18,GTCTGCAA,-0.0254
19,CGATCGAC,0.14
20,AATCAATT,0.256
21,ACAATTAG,-0.0417
22,ACCGCTGG,-0.16
23,AGGTTTCA,0.0131
24,GTTGTTCA,-0.0828
25,TATGGTCA,0.0184

row,Sequence,PBM E-score
1,ATAAAGTA,0.286
2,TCCATTAA,0.0027
3,CGAACAAG,0.0425
4,CGAATATA,0.148
5,ACTTATGC,0.0843
6,GCACACGC,-0.0783
7,CGACAACG,0.0404
8,CAAGTACA,-0.0722
9,GTACAGAA,-0.00324
10,AAAGAAAT,0.26
11,ATTACTCG,0.23
12,CTGGTCTA,-0.0194
13,TATTTCGA,0.293
14,ATACTACC,0.0377
15,AATAATAA,0.308
16,AGTATTTA,0.16
17,CTAATCAG,0.0826
18,AACACGAT,0.0988
19,CATCAGAC,-0.133
20,TTACCTAA,0.281
21,AATGTGAT,0.232
22,AACAATTA,0.323
23,ACCCGCAA,-0.239
24,ATATAAAT,0.242
25,GGTAAATA,0.111

row,Sequence,PBM E-score
1,ATAACACA,0.273
2,CTTTTACC,0.197
3,ACCTAGGG,-0.0254
4,GATATGAA,0.214
5,ACTCGCAC,-0.0984
6,AACAGTCG,-0.0471
7,GAGTAATA,0.273
8,CATGCACC,-0.191
9,AGTATGTG,0.203
10,CATTATGC,0.0641
11,ACCAGGTG,-0.245
12,CCAGTAAG,-0.0333
13,AATATGAC,0.223
14,CTGTGTTA,0.162
15,ACAGAGAT,0.0805
16,GAGCCACA,-0.104
17,AGTGATCC,-0.0505
18,CAATGCTG,-0.114
19,ACAATCCG,0.116
20,CTTTGTTC,0.0752
21,CGGCGTAC,-0.15
22,AACAAAAA,0.307
23,CATAATGG,-0.033
24,GCATAAGA,0.0573
25,ACGGCAAG,0.1

row,Sequence,PBM E-score
1,CTATATTA,0.325
2,AGAACGCG,0.14
3,ATTTATAA,0.273
4,GTAATAAC,0.188
5,ACCCTTTA,0.101
6,AATATCAC,0.222
7,ATCTCTGC,0.0777
8,ACAGCAAG,0.247
9,GGCTACAC,-0.166
10,ATGCGCAA,0.0772
11,TACTACTA,0.223
12,GGTCAGTA,-0.139
13,GAATTCCA,0.195
14,ACTACACA,0.258
15,CAATACTA,0.0409
16,GGCAGTCA,-0.11
17,CTATTATA,0.145
18,ACAAAAAT,0.298
19,GTATATAA,0.217
20,CATAAAAC,0.0691
21,CTTACTCA,0.164
22,GGCTTATA,-0.00779
23,CCAGTTCG,-0.114
24,TATTACGA,0.326
25,GAAATTAA,0.342

row,Sequence,PBM E-score
1,CTAATCAA,0.219
2,AGCTTGGC,-0.207
3,CTTATTGC,0.0255
4,GATATATA,0.271
5,CGTCGCGA,0.141
6,CAGAATCA,0.0924
7,GCAAACAA,0.272
8,AATAATCA,0.11
9,CCTAATAA,0.146
10,TAAATTTA,0.26
11,AGAGATCA,0.0988
12,ATATCAAC,0.166
13,GTACGTCA,0.267
14,CCCAGTTC,-0.0993
15,ATACCACC,0.086
16,AATTTATC,0.325
17,GTTCATAA,0.0365
18,CCGAGAGG,-0.18
19,AATTTACC,0.145
20,CGGCTCTA,-0.067
21,ATAAATTC,0.153
22,ACTGATCA,0.131
23,AAGGTATC,-0.00987
24,GAGAAGTA,0.0274
25,AGTAATAT,0.295

row,Sequence,PBM E-score
1,GAGCCTTA,-0.0398
2,CCTTAAAG,0.06
3,CTCGACGC,0.0226
4,ACAGACGC,-0.168
5,ACCGTCGG,-0.163
6,CGCTCGAG,0.0723
7,ATAAGGTG,-0.00609
8,CTTGAATA,0.113
9,TATCAAAA,0.23
10,CGACTACA,0.0886
11,AATCGCTA,-0.00025
12,CAAATTAG,0.122
13,AGTTAATA,0.264
14,AGAACAAT,0.221
15,CCAAGACG,-0.148
16,GTATATCA,0.0881
17,GCGAATCA,0.173
18,CATTGTTC,0.125
19,ACGATCAA,0.0848
20,ACCCCTTC,-0.182
21,CTACGTCA,-0.0902
22,CATTCACG,-0.0375
23,AATGGAAC,0.12
24,CAGAGTTA,-0.0557
25,GGAACAAC,0.157

row,Sequence,PBM E-score
1,AGGTATGG,-0.0324
2,AGAATATA,0.14
3,ACCAATAT,0.254
4,TAATACTA,0.367
5,ATCCAACC,0.00913
6,TGACTGCA,-0.167
7,AGTAATCC,0.102
8,AATCCTCT,-0.127
9,AACTGATT,-0.0243
10,AACAGACG,-0.0301
11,AATTGTTC,0.257
12,GTATGAGA,0.158
13,AGAAAGCA,0.232
14,TCTATAAA,0.111
15,CCTGGATA,-0.231
16,CTTATTGA,0.0574
17,ATAATCAA,0.139
18,ACAACGCG,0.0663
19,GCCTTTTA,-0.0778
20,ATTGAATC,0.0178
21,GAGTCTAA,0.00387
22,TAATTTCA,0.309
23,TGGTATAA,0.268
24,AACTAATT,0.149
25,TAGGGCAA,-0.0175

row,Sequence,PBM E-score
1,AAAATAGT,0.12
2,CTGGGCCC,-0.273
3,TACTAACA,0.294
4,CATAATAG,0.189
5,CCACCATC,-0.238
6,GTAACAGA,0.105
7,AGAAGGTG,0.029
8,CTAATATA,0.235
9,CGGAAATC,0.12
10,CTAATTAC,0.253
11,AGGCTAGG,-0.199
12,ACAAATAT,0.274
13,ACGAACTC,0.0654
14,ATATGGAC,0.0106
15,CGTCTGAC,0.066
16,CTACCTAA,0.126
17,AATAAGAA,0.269
18,AAGTCTCC,-0.0848
19,ACTAATAC,0.288
20,GCCAGTAA,-0.206
21,CATTACAC,0.205
22,TACAAATA,0.299
23,CATTGGTA,0.0377
24,GTTCACGA,0.0641
25,ATCATATC,0.193

row,Sequence,PBM E-score
1,CCTAAGGC,-0.38
2,AACCATAA,0.15
3,GATTGGAC,0.0901
4,GTATATAC,0.0969
5,GATTGGTA,0.305
6,AATCAGAA,0.0468
7,ACGTAGTC,-0.262
8,TAGTACTA,0.0913
9,AAACTGCT,-0.156
10,ATTTTCGG,0.109
11,AGAATAAA,0.261
12,ATGTAACG,0.164
13,AACTATAT,0.309
14,CAATAACA,0.0825
15,ATTTAAGG,0.0621
16,CATACGTA,0.156
17,GATTAATC,0.117
18,TAATTAGA,0.291
19,ATTTTCCG,0.325
20,CGCTCACC,-0.0419
21,GGTTTATA,0.0813
22,ATAGAGAT,0.166
23,AGAGGTAC,-0.248
24,AACCTTCG,0.0416
25,AACTATAG,0.0554

row,Sequence,PBM E-score
1,CAACAGGG,-0.116
2,CTCTAGAA,-0.214
3,CAGCCTAA,-0.12
4,AACAGGCC,-0.258
5,ACCAATAG,-0.0827
6,AGCAAGTG,-0.0827
7,AACAACTA,0.0618
8,CGGTCGCC,-0.2
9,TCGGAAAA,0.275
10,CTTTAGTA,0.0328
11,ACAACCAT,0.334
12,AGTTTTCC,0.0722
13,CGGGTAAC,-0.0884
14,TGAGTAAA,0.161
15,GTGAAATA,0.0605
16,AAAATATA,0.19
17,AAGAAAAT,0.273
18,TCGATGCA,-0.0467
19,CACAGGCA,0.0714
20,TAGGTAGA,0.076
21,CACCAGAG,-0.215
22,AAAGGCAG,-0.0629
23,GTATCAGA,-0.0367
24,ATATAAAA,0.249
25,GCATTTTA,0.227

row,Sequence,PBM E-score
1,TCTATTAA,0.188
2,ATATCTCA,0.268
3,CCGAACCA,-0.116
4,GTCGGGTA,0.0387
5,AACAACAC,0.303
6,ACTTAGGG,-0.112
7,CTATATAC,0.367
8,AGTTACAC,0.0567
9,ATTAATAC,0.201
10,GAAATACC,0.0809
11,CCTCAAAC,0.0235
12,AGTCCTAC,-0.125
13,ACGCGCTA,0.0658
14,ATGGTTAA,0.0266
15,GAATAACA,0.308
16,ATAGAGGA,-0.186
17,CGAACTTA,0.0175
18,CCTCTGGA,-0.136
19,GAATATAA,0.195
20,ACCCTATA,-0.084
21,GCATGACC,-0.158
22,AAACCACC,0.0609
23,CATGCGCA,0.0286
24,ACGTATTA,0.282

# From the supplement of paper PMC3334620
